# Results filed as inconclusive are left out. Activity calls are given as the source filed them. Rule for the calls: active = hit-call score of the fitted dose curve at least 0.9, where 1 is the maximum; inconclusive = response in the unintended direction; inactive = score below 0.9.
# Tests used:
# [1] = target: human Phosphodiesterase 4A1 (PDE4A1), PDE4A (gene 5141) (UniProt P27815); test: NVS_ENZ_hPDE4A1: NovaScreen (NVS) Enzymatic Assay for human Phosphodiesterase 4A1 (PDE4A1) (AID 2283191)
# Procedure, shortened: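 Cell-free recombinant human PDE4A1 with fluorescent substrate; product separated by electrophoretic mobility shift, 1 h. Screened at 25 uM, then up to 50 uM in concentration-response; loss of signal fitted against DMSO.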
# [2] = target: Serine/threonine-protein phosphatase PP1-alpha catalytic subunit (Homo sapiens) (UniProt P62136); test: NVS_ENZ_hPPP1CA: NovaScreen (NVS) Enzymatic Assay for human Protein Phosphatase 1 Aatalytic subunit Alpha (PPP1CA) (AID 2283200)
# Serine/threonine-protein phosphatase PP1-alpha catalytic subunit (Homo sapiens), sequence (P62136 whole entry, looked up): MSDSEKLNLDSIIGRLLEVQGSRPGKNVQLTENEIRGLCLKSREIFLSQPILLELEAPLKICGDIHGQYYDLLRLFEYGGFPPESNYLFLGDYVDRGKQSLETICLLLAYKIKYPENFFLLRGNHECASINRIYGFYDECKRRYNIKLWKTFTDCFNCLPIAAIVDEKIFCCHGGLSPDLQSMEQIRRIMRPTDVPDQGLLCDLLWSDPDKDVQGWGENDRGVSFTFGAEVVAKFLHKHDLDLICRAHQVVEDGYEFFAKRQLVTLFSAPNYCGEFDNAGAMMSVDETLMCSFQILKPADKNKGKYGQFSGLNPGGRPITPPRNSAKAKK
# Procedure, shortened: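 Recombinant enzyme activity read by fluorescence with electrophoretic mobility shift separating substrate from product, 1.33 h after dosing; loss of signal vs DMSO baseline. Primary screen in duplicate at 25 uM; actives retested in concentration-response up to 50 uM.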
# [3] = target: human Protein Tyrosine Phosphatase Non-receptor Type 2 (PTPN2), PTPN2 (gene 5771) (UniProt P17706); test: NVS_ENZ_hPTPN2: NovaScreen (NVS) Enzymatic Assay for human Protein Tyrosine Phosphatase Non-receptor Type 2 (PTPN2) (AID 2283207)
# human Protein Tyrosine Phosphatase Non-receptor Type 2 (PTPN2), PTPN2 (gene 5771), sequence (P17706 whole entry, looked up): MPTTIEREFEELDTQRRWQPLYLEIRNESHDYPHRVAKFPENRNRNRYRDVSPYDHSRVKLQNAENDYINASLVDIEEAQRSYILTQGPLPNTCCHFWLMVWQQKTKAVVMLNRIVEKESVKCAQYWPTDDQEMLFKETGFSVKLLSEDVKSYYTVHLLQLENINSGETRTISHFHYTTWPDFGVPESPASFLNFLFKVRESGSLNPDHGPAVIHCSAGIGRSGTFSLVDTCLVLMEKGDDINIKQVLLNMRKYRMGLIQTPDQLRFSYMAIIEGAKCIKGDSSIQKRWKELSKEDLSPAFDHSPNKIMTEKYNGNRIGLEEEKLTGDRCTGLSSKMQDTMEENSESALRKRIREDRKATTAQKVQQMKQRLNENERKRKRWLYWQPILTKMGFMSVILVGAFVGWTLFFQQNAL
# Procedure, shortened: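 Cell-free recombinant enzyme with fluorescent substrate, product separated by electrophoretic mobility shift; read 1 h after dosing. Primary screen single concentration (25 uM) in duplicate; actives followed in concentration series; loss of signal versus DMSO.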
# [4] = target: human Matrix Metalloproteinase-9 (MMP9), MMP9 (gene 4318) (UniProt P14780); test: NVS_ENZ_hMMP9: NovaScreen (NVS) Enzymatic Assay for human Matrix Metalloproteinase-9 (MMP9) (AID 2283190);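 note: cell-free recombinant MMP9 protease activity read by fluorescent substrate signal; active means inhibition seen as loss of fluorescence signal versus DMSO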
# human Matrix Metalloproteinase-9 (MMP9), MMP9 (gene 4318), sequence (P14780 whole entry, looked up): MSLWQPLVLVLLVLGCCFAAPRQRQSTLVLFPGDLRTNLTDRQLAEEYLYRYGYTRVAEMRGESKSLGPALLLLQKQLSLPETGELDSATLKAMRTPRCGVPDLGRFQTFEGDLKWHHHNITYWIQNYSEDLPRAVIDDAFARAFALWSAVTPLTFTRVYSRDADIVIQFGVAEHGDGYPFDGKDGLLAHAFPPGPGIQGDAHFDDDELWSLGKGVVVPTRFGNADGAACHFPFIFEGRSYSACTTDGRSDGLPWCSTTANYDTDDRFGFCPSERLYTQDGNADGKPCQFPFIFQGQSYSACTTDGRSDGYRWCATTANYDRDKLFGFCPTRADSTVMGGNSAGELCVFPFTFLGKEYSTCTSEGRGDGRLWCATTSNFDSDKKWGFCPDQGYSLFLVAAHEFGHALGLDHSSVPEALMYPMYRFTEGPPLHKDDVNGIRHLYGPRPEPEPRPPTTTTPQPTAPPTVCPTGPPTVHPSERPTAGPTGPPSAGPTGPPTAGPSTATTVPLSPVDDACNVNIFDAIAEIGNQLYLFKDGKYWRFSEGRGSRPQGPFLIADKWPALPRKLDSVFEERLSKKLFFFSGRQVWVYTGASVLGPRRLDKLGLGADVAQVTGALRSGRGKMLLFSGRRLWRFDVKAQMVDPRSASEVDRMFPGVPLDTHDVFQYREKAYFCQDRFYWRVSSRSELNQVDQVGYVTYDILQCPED
# Procedure, shortened: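 Inhibition was scored as loss of fluorescence signal against DMSO controls. The recombinant protease was exposed to chemicals for 1 hour before reading; initial testing used 25 uM in duplicate.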
# [5] = target: Tyrosine-protein phosphatase non-receptor type 14 (Homo sapiens) (UniProt Q15678); test: NVS_ENZ_hPTPN14: NovaScreen (NVS) Enzymatic Assay for human Protein Tyrosine Phosphatase Non-receptor Type 14 (PTPN14) (AID 2283206)
# Procedure, shortened: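 Cell-free recombinant human PTPN14 with fluorescent substrate, read 0.5 h after dosing by fluorescence and electrophoretic mobility shift separating substrate from product. Primary screen at 25 uM in duplicate; hits run to 50 uM maximum; loss of signal versus DMSO.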
# [6] = target: human Phosphoinositide 3-kinase alpha (PI3Ka), PIK3CA (gene 5290) (UniProt P42336); test: NVS_ENZ_hPI3Ka: NovaScreen (NVS) Enzymatic Assay for human Phosphoinositide 3-kinase alpha (PI3Ka) (AID 2283196)
# human Phosphoinositide 3-kinase alpha (PI3Ka), PIK3CA (gene 5290), sequence (P42336 whole entry, looked up): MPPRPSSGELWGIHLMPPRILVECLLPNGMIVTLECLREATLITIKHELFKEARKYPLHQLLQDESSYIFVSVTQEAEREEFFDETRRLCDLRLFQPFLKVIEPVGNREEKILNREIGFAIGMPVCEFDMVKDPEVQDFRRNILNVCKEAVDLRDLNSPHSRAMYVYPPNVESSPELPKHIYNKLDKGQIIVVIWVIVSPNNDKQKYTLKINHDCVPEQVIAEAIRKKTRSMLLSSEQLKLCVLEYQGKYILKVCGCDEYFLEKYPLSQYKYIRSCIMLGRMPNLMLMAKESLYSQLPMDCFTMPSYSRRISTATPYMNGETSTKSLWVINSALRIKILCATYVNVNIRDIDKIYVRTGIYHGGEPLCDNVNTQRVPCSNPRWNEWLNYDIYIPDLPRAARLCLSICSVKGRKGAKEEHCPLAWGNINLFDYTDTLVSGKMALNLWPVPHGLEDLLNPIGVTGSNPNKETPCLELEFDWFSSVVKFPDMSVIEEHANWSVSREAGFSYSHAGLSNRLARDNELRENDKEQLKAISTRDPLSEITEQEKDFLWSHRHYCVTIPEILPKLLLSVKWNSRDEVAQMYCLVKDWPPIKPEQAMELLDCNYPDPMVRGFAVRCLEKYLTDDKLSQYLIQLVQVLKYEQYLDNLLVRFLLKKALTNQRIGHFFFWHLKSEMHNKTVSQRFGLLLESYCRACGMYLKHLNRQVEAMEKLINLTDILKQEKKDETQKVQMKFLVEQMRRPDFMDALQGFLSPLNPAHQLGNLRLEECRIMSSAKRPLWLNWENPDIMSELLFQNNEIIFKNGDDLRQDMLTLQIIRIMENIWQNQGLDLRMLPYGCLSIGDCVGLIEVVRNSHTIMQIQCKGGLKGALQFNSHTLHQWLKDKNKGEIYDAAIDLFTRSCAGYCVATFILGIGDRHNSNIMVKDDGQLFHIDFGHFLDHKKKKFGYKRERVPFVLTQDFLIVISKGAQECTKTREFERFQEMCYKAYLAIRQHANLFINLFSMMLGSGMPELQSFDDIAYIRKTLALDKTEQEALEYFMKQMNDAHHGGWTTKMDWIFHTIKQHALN
# Procedure, shortened: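 Chemicals were first screened at 25 uM in duplicate, then hits were run as concentration series up to 50 uM. Enzyme activity was measured by fluorescence after mobility-shift separation, with loss of signal relative to DMSO taken as activity.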
# [7] = target: human Mitogen- and Stress-activated Protein Kinase-1 (Msk1), RPS6KA5 (gene 9252) (UniProt O75582); test: NVS_ENZ_hMsk1: NovaScreen (NVS) Enzymatic Assay for human Mitogen- and Stress-activated Protein Kinase-1 (Msk1) (AID 2283187)
# Procedure, shortened: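 Recombinant kinase with fluorescent substrate; product separated by electrophoretic mobility shift, read 1 h after dosing. Screened in duplicate at 25 uM; hits (e.g. ≥30% inhibition) tested in concentration–response up to 50 uM. DMSO baseline.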
# [8] = target: cAMP-dependent protein kinase catalytic subunit alpha (Homo sapiens) (UniProt P17612); test: NVS_ENZ_hPKA: NovaScreen (NVS) Enzymatic Assay for human Protein Kinase A (PKA) (AID 2283192)
# Procedure, shortened: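 Recombinant human PKA with specific fluorescent substrate, product separated by electrophoretic mobility shift, read 1 h after dosing. Primary screen at 25 uM in duplicate; actives then run in concentration-response up to 50 uM, activity relative to DMSO.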
# [9] = target: Tyrosine-protein phosphatase non-receptor type 13 (Homo sapiens) (UniProt Q12923); test: NVS_ENZ_hPTPN13: NovaScreen (NVS) Enzymatic Assay for human Protein Tyrosine Phosphatase Non-receptor Type 13 (PTPN13) (AID 2283205)
# Procedure, shortened: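 Cell-free assay of recombinant human PTPN13 with a fluorescent substrate, product separated by electrophoretic mobility shift and read 0.5 h after dosing. Primary screen at 25 uM in duplicate, then concentration-response up to 50 uM. Loss of signal fitted against DMSO.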
# [10] = target: human Phosphodiesterase 5 (PDE5), PDE5A (gene 8654) (UniProt O76074); test: NVS_ENZ_hPDE5: NovaScreen (NVS) Enzymatic Assay for human Phosphodiesterase 5 (PDE5) (AID 2283194)
# Procedure, shortened: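 Recombinant human PDE5 with specific substrate, read 1 h after dosing by fluorescence with electrophoretic mobility-shift separation of substrate and product. Initial single-concentration duplicate screen at 25 uM, actives followed in concentration series; loss of activity versus DMSO.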
# [11] = target: human Protein Tyrosine Phosphatase Non-receptor Type 4 (PTPN4), PTPN4 (gene 5775) (UniProt P29074); test: NVS_ENZ_hPTPN4: NovaScreen (NVS) Enzymatic Assay for human Protein Tyrosine Phosphatase Non-receptor Type 4 (PTPN4) (AID 2283208)
# Procedure, shortened: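 Cell-free assay of PTPN4 expressed in Sf9 cells, using a fluorescent substrate with product separated by mobility shift; read 1.33 h after dosing. Single-point screen at 25 uM, then concentration-response up to 50 uM. Loss of signal relative to DMSO.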
# [12] = target: human Protein Tyrosine Phosphatase Non-receptor Type 1 (PTPN1), PTPN1 (gene 5770) (UniProt P18031); test: NVS_ENZ_hPTPN1: NovaScreen (NVS) Enzymatic Assay for human Protein Tyrosine Phosphatase Non-receptor Type 1 (PTPN1) (AID 2283201)
# human Protein Tyrosine Phosphatase Non-receptor Type 1 (PTPN1), PTPN1 (gene 5770), sequence (P18031 whole entry, looked up): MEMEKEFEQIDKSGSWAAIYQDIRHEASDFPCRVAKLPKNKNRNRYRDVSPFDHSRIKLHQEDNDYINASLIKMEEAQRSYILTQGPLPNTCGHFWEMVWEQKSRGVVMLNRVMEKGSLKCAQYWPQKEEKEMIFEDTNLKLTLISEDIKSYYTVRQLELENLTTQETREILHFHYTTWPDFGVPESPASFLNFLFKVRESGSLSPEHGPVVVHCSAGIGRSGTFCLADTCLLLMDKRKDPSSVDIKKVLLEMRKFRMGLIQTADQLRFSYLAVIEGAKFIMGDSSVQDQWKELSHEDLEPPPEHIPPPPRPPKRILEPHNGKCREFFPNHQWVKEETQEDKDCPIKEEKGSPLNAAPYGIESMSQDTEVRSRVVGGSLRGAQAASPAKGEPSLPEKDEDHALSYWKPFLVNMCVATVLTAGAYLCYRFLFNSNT
# Procedure, shortened: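 Cell-free fluorogenic-substrate activity assay on recombinant enzyme, read 1.33 h after dosing by fluorescence and electrophoretic mobility shift; loss of signal vs DMSO baseline. Primary screen in duplicate at 25 uM, hits then run in concentration-response up to 50 uM.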
# [13] = target: Tyrosine-protein phosphatase non-receptor type 11 (Homo sapiens) (UniProt Q06124); test: NVS_ENZ_hPTPN11: NovaScreen (NVS) Enzymatic Assay for human Protein Tyrosine Phosphatase Non-receptor Type 11 (PTPN11) (AID 2283202)
# Procedure, shortened: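 Recombinant human PTPN11 activity on a fluorescent substrate, with substrate/product separated by electrophoretic mobility shift; read 0.5 h after dosing, loss of signal vs DMSO. Duplicate 25 uM screen, then concentration-response up to 50 uM.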
# [14] = target: PPP2CA (gene 5515) (UniProt P67775); test: NVS_ENZ_hPPP2CA: NovaScreen (NVS) Enzymatic Assay for human Protein Phosphatase 2 Aatalytic subunit Alpha (PPP2CA) (AID 2283199)
# Procedure, shortened: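 Recombinant human PPP2CA with fluorescent substrate; product separated from substrate by electrophoretic mobility shift, read 1.33 h after dosing. Duplicate single-point at 25 uM, then singleton concentration-response up to 50 uM; loss of signal versus DMSO.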
# [15] = target: human Protein Tyrosine Phosphatase Non-receptor Type 9 (PTPN9), PTPN9 (gene 5780) (UniProt P43378); test: NVS_ENZ_hPTPN9: NovaScreen (NVS) Enzymatic Assay for human Protein Tyrosine Phosphatase Non-receptor Type 9 (PTPN9) (AID 2283209)
# Procedure, shortened: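 Sf9-expressed enzyme in a cell-free assay, fluorescence read 1.33 h after dosing with mobility-shift separation of substrate and product. Tested at 25 uM in duplicate, then up to 50 uM; signal loss versus DMSO.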
# [16] = target: human Phosphatase and Tensin Homolog (PTEN), PTEN (gene 5728) (UniProt P60484); test: NVS_ENZ_hPTEN: NovaScreen (NVS) Enzymatic Assay for human Phosphatase and Tensin Homolog (PTEN) (AID 2283203)
# human Phosphatase and Tensin Homolog (PTEN), PTEN (gene 5728), sequence (P60484 whole entry, looked up): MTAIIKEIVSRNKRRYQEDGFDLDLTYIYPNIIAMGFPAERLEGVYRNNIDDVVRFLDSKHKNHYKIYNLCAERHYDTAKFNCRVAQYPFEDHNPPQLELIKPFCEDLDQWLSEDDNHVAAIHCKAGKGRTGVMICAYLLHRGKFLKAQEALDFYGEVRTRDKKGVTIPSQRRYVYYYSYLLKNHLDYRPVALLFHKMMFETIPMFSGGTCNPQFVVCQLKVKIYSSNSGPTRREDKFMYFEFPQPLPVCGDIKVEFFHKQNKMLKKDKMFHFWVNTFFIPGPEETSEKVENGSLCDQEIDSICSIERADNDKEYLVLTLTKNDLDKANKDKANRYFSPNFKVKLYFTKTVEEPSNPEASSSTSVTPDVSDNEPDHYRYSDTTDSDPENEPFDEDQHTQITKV
# Procedure, shortened: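 Cell-free recombinant human PTEN with fluorescent substrate; product separated by electrophoretic mobility shift and read by fluorescence 1 h after dosing. Primary screen in duplicate at 25 uM, actives followed in concentration series versus DMSO.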
# [17] = target: Tyrosine-protein phosphatase non-receptor type 12 (Homo sapiens) (UniProt Q05209); test: NVS_ENZ_hPTPN12: NovaScreen (NVS) Enzymatic Assay for human Protein Tyrosine Phosphatase Non-receptor Type 12 (PTPN12) (AID 2283204)
# Tyrosine-protein phosphatase non-receptor type 12 (Homo sapiens), sequence (Q05209 whole entry, looked up): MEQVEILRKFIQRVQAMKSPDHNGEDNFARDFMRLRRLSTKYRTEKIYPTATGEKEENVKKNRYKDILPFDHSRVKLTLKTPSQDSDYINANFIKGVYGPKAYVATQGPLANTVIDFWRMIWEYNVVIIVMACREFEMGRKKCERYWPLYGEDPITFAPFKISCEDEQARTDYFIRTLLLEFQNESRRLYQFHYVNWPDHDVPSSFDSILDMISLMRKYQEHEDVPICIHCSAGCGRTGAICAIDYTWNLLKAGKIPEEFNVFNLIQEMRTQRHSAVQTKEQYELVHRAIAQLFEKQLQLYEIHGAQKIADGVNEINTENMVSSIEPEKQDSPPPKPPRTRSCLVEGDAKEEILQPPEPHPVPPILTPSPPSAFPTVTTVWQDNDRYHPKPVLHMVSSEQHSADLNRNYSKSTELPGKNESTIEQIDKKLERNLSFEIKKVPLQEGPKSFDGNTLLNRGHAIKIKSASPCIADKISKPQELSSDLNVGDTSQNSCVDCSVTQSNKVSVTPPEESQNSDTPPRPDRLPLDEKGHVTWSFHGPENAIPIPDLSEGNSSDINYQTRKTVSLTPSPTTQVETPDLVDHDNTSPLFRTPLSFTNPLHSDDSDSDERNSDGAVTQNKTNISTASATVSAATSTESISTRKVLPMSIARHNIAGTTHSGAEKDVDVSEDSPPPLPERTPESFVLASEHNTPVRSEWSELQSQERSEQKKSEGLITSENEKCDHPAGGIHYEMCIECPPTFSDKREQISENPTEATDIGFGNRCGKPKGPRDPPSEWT
# Procedure, shortened: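 Single-concentration duplicates (25 uM) preceded singleton concentration-response up to 50 uM for chemicals passing threshold. Cell-free recombinant PTPN12 activity was read 1.33 h after dosing via fluorescence after mobility-shift separation; loss of signal versus DMSO.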
# human Phosphodiesterase 4A1 (PDE4A1), PDE4A (gene 5141), sequence (P27815 whole entry, looked up): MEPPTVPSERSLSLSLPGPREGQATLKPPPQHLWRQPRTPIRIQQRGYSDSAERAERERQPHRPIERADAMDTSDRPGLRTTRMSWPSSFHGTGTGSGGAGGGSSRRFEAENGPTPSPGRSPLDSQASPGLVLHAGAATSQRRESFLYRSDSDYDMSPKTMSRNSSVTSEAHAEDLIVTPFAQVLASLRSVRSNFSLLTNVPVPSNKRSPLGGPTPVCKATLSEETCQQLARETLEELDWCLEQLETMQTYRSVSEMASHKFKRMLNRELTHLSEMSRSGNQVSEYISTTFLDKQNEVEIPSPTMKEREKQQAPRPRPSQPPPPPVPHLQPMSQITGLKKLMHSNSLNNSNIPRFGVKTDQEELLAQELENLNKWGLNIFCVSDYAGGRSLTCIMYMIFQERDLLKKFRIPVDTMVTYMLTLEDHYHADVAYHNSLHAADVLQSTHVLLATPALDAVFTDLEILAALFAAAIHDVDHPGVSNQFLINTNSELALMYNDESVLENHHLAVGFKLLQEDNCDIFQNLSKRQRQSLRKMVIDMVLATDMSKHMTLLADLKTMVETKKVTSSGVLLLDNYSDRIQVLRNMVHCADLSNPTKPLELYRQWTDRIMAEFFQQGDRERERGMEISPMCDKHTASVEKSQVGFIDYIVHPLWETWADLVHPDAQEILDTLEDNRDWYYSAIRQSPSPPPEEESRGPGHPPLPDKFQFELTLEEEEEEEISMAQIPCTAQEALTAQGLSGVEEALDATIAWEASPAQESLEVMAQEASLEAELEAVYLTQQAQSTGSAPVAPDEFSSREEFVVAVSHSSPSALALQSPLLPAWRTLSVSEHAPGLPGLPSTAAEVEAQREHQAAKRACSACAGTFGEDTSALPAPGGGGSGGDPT
smiles,measurement,setting,value
COc1ccc(C(=CC(=O)N2CCOCC2)c2ccc(Cl)cc2)cc1OC,AC50,[1],0.0383 µM (active)
CCOP(=S)(OCC)Oc1cc(C)nc(C(C)C)n1,outcome,[1],inactive
same,outcome,[2],inactive
same,outcome,[3],inactive
O=C(O)c1cc(Oc2ccc(C(F)(F)F)cc2Cl)ccc1[N+](=O)[O-],outcome,[4],inactive
same,outcome,[1],inactive
same,outcome,[5],inactive
COP(=O)(OC)SCn1c(=O)oc2cc(Cl)cnc21,outcome,[4],inactive
CC1(C(=O)Nc2ccc(O)c(Cl)c2Cl)CCCCC1,outcome,[6],inactive
O=[N+]([O-])c1cc(C(F)(F)F)c(Cl)c([N+](=O)[O-])c1Nc1ncc(C(F)(F)F)cc1Cl,outcome,[6],inactive
same,outcome,[2],inactive
Nc1c(Cl)cc([N+](=O)[O-])cc1Cl,outcome,[7],inactive
same,outcome,[8],inactive
same,AC50,[9],25 µM (active)
same,outcome,[3],inactive
C[Si](Cn1cncn1)(c1ccc(F)cc1)c1ccc(F)cc1,AC50,[1],7.33 µM (active)
same,outcome,[10],inactive
Cc1ccn2nc(S(=O)(=O)Nc3c(F)cccc3F)nc2n1,outcome,[4],inactive
same,outcome,[6],inactive
same,outcome,[11],inactive
CCCOCC(=Nc1ccc(Cl)cc1C(F)(F)F)n1ccnc1,outcome,[4],inactive
same,outcome,[1],inactive
S=C1NCCN1,outcome,[4],inactive
same,outcome,[8],inactive
same,outcome,[12],inactive
same,outcome,[13],inactive
same,outcome,[3],inactive
CCOP(=S)(Oc1cnc(C(C)(C)C)nc1)OC(C)C (configuration not stated),outcome,[14],inactive
CCOP(=S)(OCC)OC(Cl)C(Cl)(Cl)Cl (configuration not stated),outcome,[12],inactive
same,AC50,[15],12.7 µM (active)
CC(C)[C@H](C(=O)O[C@H](C#N)c1cccc(Oc2ccccc2)c1)c1ccc(Cl)cc1,outcome,[16],inactive
C#CC(C)(C)NC(=O)c1cc(Cl)cc(Cl)c1,outcome,[16],inactive
same,outcome,[3],inactive
CCCCSP(=O)(SCCCC)SCCCC,outcome,[17],inactive
COc1cc(OC)nc(Sc2cccc(Cl)c2C(=O)O)n1,outcome,[17],inactive
CCc1cccc(CC)c1N(COC)C(=O)CCl,outcome,[3],inactive
N#CSCSC#N,outcome,[15],inactive

# — PubChem BioAssay (EPA / NIEHS)
